CHX counter: affects cycloheximide protein synthesis inhibition readout, counter-screen; actives 12% (n = 300,000); AID 2314; max response, %; cell reporter, cycloheximide protein synthesis inhibition counterscreen; in the data active = max response mostly above about 13%, no sharp cut-off; inactive = mostly below about 14%; note: read at 38.3 µM for the half of the compounds with a filed dose; 0% is about no effect
TbPYK inhibitor: inhibitors of Trypanosoma brucei pyruvate kinase | Q57TT1 | TbPYK enzyme, Kinase-Glo Plus ATP luminescence, 45 min | Potency, µM (titrated, usually from 76.8 µM), without a hit: at the highest dose activity, negative = inhibition, actives largely listed as inhibitors | AID 624173 | actives 0.12% (n = 410,000); note: potency is the fitted concentration of half-maximal effect; % is set by controls: 0 for no effect and ±100 for the full control effect; nearly all actives have a fitted effect of over 50% in size
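Luminescence from Kinase-Glo Plus, added after a 45-minute room-temperature reaction, served as the end-point read-out. The enzyme and substrate were preincubated with compound before ADP (130 uM final) initiated turnover. Concentration-effect curves came from normalized qHTS data.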
NS1 inh: influenza NS1 inhibition; Potency, µM (doses to about 46.1 µM), inactives show at the highest dose activity, positive = more growth; actives 0.4% (n = 270,000); AID 2326; calls by dose curve; note: potency is the fitted concentration of half-maximal effect; actives are rising curves; nearly all actives have a fitted effect of over 50% in size
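Recovery from NS1-induced slow growth read by OD600 in budding yeast switched to galactose assay medium (pH 6.0, -URA) at 1:100 dilution. Compound 23 nl per well; the matching strain lacking NS1 serves as control.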
LmPK inhibitor: LmPK (Leishmania mexicana) enzyme inhibition; Q27686; actives 0.37% (n = 290,000); purified LmPK, Kinase-Glo ATP luminescence, 1 h; Potency, µM (highest dose often 57.5 µM), for the others: at the highest dose activity change, negative = inhibition, most hits filed as inhibitors; note: potency is the fitted concentration of half-maximal effect; % is set by controls: 0 for no effect and ±100 for the full control effect
Target sequence (Q27686 whole entry, looked up): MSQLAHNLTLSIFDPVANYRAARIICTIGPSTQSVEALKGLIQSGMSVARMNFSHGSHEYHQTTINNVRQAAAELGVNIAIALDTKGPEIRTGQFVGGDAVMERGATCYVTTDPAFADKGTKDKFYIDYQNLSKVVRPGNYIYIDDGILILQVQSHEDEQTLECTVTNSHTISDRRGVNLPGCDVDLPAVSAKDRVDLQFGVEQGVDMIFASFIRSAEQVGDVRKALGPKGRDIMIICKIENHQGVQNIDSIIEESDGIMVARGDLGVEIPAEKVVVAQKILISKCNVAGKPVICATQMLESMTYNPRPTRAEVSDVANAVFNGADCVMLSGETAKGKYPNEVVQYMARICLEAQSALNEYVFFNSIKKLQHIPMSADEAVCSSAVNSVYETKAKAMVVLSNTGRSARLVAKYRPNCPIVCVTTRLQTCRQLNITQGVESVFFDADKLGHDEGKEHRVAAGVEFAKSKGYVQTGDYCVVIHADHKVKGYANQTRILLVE
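Purified LmPK (0.1 nM) with 0.5 mM PEP and 0.1 mM ADP in imidazole buffer pH 7.2 with MgCl2/KCl, 1 h at room temperature. ATP formed was read by luciferase luminescence and normalized to no-enzyme and uninhibited controls.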
SARS PLP yeast: SARS-CoV PLP inhibition in yeast; Potency, µM (series often up to 32.9 µM), for inactives: at the highest dose activity, positive = growth rescue, most hits filed as activators; S. cerevisiae expressing SARS-CoV PLpro, growth rescue; actives 0.19% (n = 330,000); calls by dose curve; note: potency is the fitted concentration of half-maximal effect; 0% is about no effect; nearly all actives have a fitted effect of over 55% in size
Shiga toxin inh: blocks Shiga toxin action in Vero cells; Vero cells, Shiga toxin protein synthesis inhibition reporter; actives 9.2% (n = 290,000); inhibition, % at 38.7 µM; in the data active = inhibition mostly above about 28%, no sharp cut-off; inactive = mostly below about 43%; note: 0% is about no effect
Starred values were filed as active, the others as inactive. This is one part of a sample in which hits are shown more often than they occur. Unless noted, calls come from the whole dose curve; as a rule, active = well fitted curve in the direction sought with a large enough effect; inconclusive = small, poorly fitted or top-dose-only effect, or another doubt; inactive = no such curve, though single readings can be large; an effect the other way counts as inactive or inconclusive.

What do the screens show for `COC(=O)Cn1ncc2c3ccccc3n(C)c2c1=O`?
CHX counter: 24.5*; TbPYK inhibitor: -5.8%; NS1 inh: -49.2%; LmPK inhibitor: -2.7%; SARS PLP yeast: 2.2%; Shiga toxin inh: 43.0*

What do the screens show for `CCCC(=O)N(CCN1CCOCC1)c1nc2cc(C)c(C)cc2s1`?
CHX counter: 50.8*; TbPYK inhibitor: 4.1%; NS1 inh: -21.4%; LmPK inhibitor: -10.2%; SARS PLP yeast: 7.7%; Shiga toxin inh: 91.3*

How did COc1cccc2sc(Nc3nc(-c4ccccn4)cs3)nc12 do in these assays?
CHX counter: 74.7*; NS1 inh: -109.9%; LmPK inhibitor: -5.6%; SARS PLP yeast: -43.2%; Shiga toxin inh: 104.9*

What do the screens show for `Cc1noc(C)c1COc1ccccc1C(=O)NCCOc1ccccc1F`?
TbPYK inhibitor: 8.6%; SARS PLP yeast: 12.7%

Results for CC(=O)Nc1cccc(C(=O)/C=C/c2ccc(Br)cc2)c1 ?
CHX counter: -5.3; TbPYK inhibitor: 3.3%; NS1 inh: -7.3%; LmPK inhibitor: -2.0%; SARS PLP yeast: -40.9%; Shiga toxin inh: -1.1

Results for Cc1cccc(NS(=O)(=O)c2ccc3c(c2)CCN3C(=O)C2CC2)c1C ?
TbPYK inhibitor: -8.7%

What do the screens show for `CCOC(=O)c1c(C)oc2c1c(C(c1cccnc1)N1CCCCC1)c(O)c1ccccc12` (stereo not drawn)?
CHX counter: 57.1*; TbPYK inhibitor: -8.3%; NS1 inh: -9.3%; LmPK inhibitor: 4.8%; SARS PLP yeast: -24.5%; Shiga toxin inh: 95.0*

What do the screens show for `Nc1nonc1-c1noc(N2CCCCC2)n1`?
CHX counter: 29.8*; TbPYK inhibitor: -1.8%; NS1 inh: -6.1%; LmPK inhibitor: -17.6%; SARS PLP yeast: 0.0%; Shiga toxin inh: 79.9*

Results for CC1CC1C(=O)OCC(=O)Nc1ccc(N=Nc2ccccc2)cc1 (stereo not drawn) ?
CHX counter: 55.1*; TbPYK inhibitor: 3.1%; NS1 inh: -39.6%; LmPK inhibitor: -2.2%; SARS PLP yeast: -22.4%; Shiga toxin inh: 92.6*

Results for CC1(c2ccccc2)CC(c2ccccc2)=Nc2ccccc2N1 (stereo not drawn) ?
CHX counter: 57.5*; TbPYK inhibitor: -7.1%; NS1 inh: -2.2%; LmPK inhibitor: 2.7%; SARS PLP yeast: 3.8%; Shiga toxin inh: 90.9*

What do the screens show for `COc1ccccc1/C=C/c1ccc2cccc(O)c2n1`?
CHX counter: 40.1*; TbPYK inhibitor: 11.6%; NS1 inh: -64.4%; LmPK inhibitor: -7.5%; SARS PLP yeast: -1.3%; Shiga toxin inh: 82.3*

Results for COc1ccccc1C(=O)NC(=S)Nc1cccnc1Cl ?
CHX counter: 17.5*; TbPYK inhibitor: 4.3%; NS1 inh: -7.2%; LmPK inhibitor: -12.8%; SARS PLP yeast: -22.8%; Shiga toxin inh: 23.8

How did O=S(=O)(Nc1cc(Sc2cccc3cccnc23)c(O)c2ccccc12)c1ccccc1 do in these assays?
CHX counter: 20.8; NS1 inh: 1.2%; LmPK inhibitor: -12.1%; SARS PLP yeast: -15.3%; Shiga toxin inh: 52.9*

Results for COc1ccc(C(=O)N2CCCC(Nc3ccc(C)c(C)c3)C2)cc1 (stereo not drawn) ?
CHX counter: -0.5; TbPYK inhibitor: 2.4%; NS1 inh: 10.2%; LmPK inhibitor: -1.6%; SARS PLP yeast: -2.9%; Shiga toxin inh: -8.0

How did COc1ccc(NC(=O)c2[nH]c(C)c(C(C)=O)c2C)cc1Cl do in these assays?
CHX counter: 59.9*; TbPYK inhibitor: -28.1%; NS1 inh: -20.2%; LmPK inhibitor: -1.8%; SARS PLP yeast: -4.9%; Shiga toxin inh: 55.6

How did COc1ccc(-c2cc(C(F)(F)F)n3nc(C(=O)NCCCn4ccnc4)cc3n2)cc1 do in these assays?
CHX counter: 22.9*; TbPYK inhibitor: 2.0%; NS1 inh: 6.4%; LmPK inhibitor: -6.3%; SARS PLP yeast: 8.4%; Shiga toxin inh: 14.5

Results for COc1cccc(CNC(=O)c2c(C)oc3ncnc(N4CCOCC4)c23)c1 ?
TbPYK inhibitor: 4.5%

Results for Cn1c(NC(=O)/C=C/c2c(F)cccc2Cl)cc(=O)n(C)c1=O ?
CHX counter: 1.3; TbPYK inhibitor: 1.6%; LmPK inhibitor: -2.2%; SARS PLP yeast: -3.3%; Shiga toxin inh: 29.3

What do the screens show for `Cc1[nH]cnc1C(=O)N/N=C/c1c(Cl)cccc1Cl`?
CHX counter: 36.0*; TbPYK inhibitor: inconclusive; NS1 inh: 2.0%; LmPK inhibitor: inconclusive; SARS PLP yeast: -4.3%; Shiga toxin inh: 45.9

Results for O=C(Nc1ccccc1)c1ccc(CSc2ncccn2)cc1 ?
CHX counter: 96.9*; TbPYK inhibitor: -5.6%; NS1 inh: -19.6%; LmPK inhibitor: -21.8%; SARS PLP yeast: -3.4%; Shiga toxin inh: 106.5*

Results for CCOc1ccc(/C=C2/C(=O)N(c3ccc(OC)cc3)C(=S)N2CC(=O)OC)cc1OCC ?
CHX counter: 29.8*; TbPYK inhibitor: 0.3%; NS1 inh: -3.2%; LmPK inhibitor: 4.3%; SARS PLP yeast: -26.8%; Shiga toxin inh: 12.0*

Results for CCOc1ccc(S(=O)(=O)Nc2cc3c(C(=O)OC)c(COC)oc3c3ccccc23)cc1 ?
TbPYK inhibitor: 6.3%

How did O=C(COC(=O)c1cccc(-n2cnnn2)c1)c1ccccc1 do in these assays?
CHX counter: 20.3*; TbPYK inhibitor: -12.3%; NS1 inh: -16.4%; LmPK inhibitor: -10.9%; SARS PLP yeast: -6.0%; Shiga toxin inh: 30.7*

What do the screens show for `O=S(=O)(Cc1cc(-c2ccc(Cl)cc2)no1)c1ccccc1`?
CHX counter: 38.0*; TbPYK inhibitor: -8.0%; NS1 inh: 14.0%; LmPK inhibitor: 0.6%; SARS PLP yeast: 0.6%; Shiga toxin inh: 44.2*

How did Cc1ccc(NC(=O)CSc2nnc(Cc3csc(C)n3)o2)cc1 do in these assays?
TbPYK inhibitor: 0.6%; SARS PLP yeast: 5.7%

What do the screens show for `Cc1ccc(C2CCN(C(=O)Nc3ccc(Cl)cc3)C2)cc1` (stereo not drawn)?
TbPYK inhibitor: 1.9%

Results for Cc1ccc(CNC(=O)CSc2n[nH]c(N)n2)cc1 ?
CHX counter: -2.2; TbPYK inhibitor: -14.2%; NS1 inh: 2.8%; LmPK inhibitor: -1.3%; SARS PLP yeast: -3.9%; Shiga toxin inh: -6.5

Results for NC(=O)NC(=O)COC(=O)c1sc2ccccc2c1Cl ?
CHX counter: 4.2; TbPYK inhibitor: -26.6%; NS1 inh: 0.1%; LmPK inhibitor: -3.5%; SARS PLP yeast: 0.2%; Shiga toxin inh: -6.4

How did O=C(Nc1cccc(O)c1)c1cnn2cccnc12 do in these assays?
CHX counter: 40.0*; TbPYK inhibitor: -4.0%; NS1 inh: 9.3%; LmPK inhibitor: -6.9%; SARS PLP yeast: 8.3%; Shiga toxin inh: 101.5*

What do the screens show for `CC1CCCC(NC(=O)COC(=O)c2ccccc2[N+](=O)[O-])C1C` (stereo not drawn)?
CHX counter: 30.3*; TbPYK inhibitor: -2.2%; LmPK inhibitor: 3.9%; SARS PLP yeast: -15.4%; Shiga toxin inh: 83.5*

How did CCn1ncc(Br)c1C(=O)Nc1ccc(F)cc1F do in these assays?
CHX counter: 4.2; TbPYK inhibitor: -2.6%; NS1 inh: 1.1%; LmPK inhibitor: 7.4%; SARS PLP yeast: -4.6%; Shiga toxin inh: 4.7

From PubChem
